Assay results taken from the supplement of paper PMC12669032.
Unmarked numbers belong to inactive results.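 The calls were made as follows: active = AUC reduced over 20% with Padj below 0.05 in at least 2 of 3 replicates; inactive = otherwise.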

Legend:
Test in all cases: growth AUC relative to DMSO control (median of replicates) (fraction); higher = more growth (less inhibition), active = hit call of the paper
Conditions in all cases: 20 µM; 24 h
Akkermansia muciniphila = test system: Akkermansia muciniphila
In short: (§1)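 Starting at OD600 0.05, gut bacterial monocultures in mGAM were grown anaerobically at 37 °C with 20 µM compound (1% DMSO) under pierced gas-permeable seals. OD600 was read every hour for 24 h, and the lowest OD of each curve was set to 0. Area under the growth curve was normalised to the plate median of solvent-only wells, or to row and column medians on the industrial chemical plate, and the median of three biological replicates grown on separate days is given.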

Bacteroides caccae = test system: Bacteroides caccae
In short: as §1

Bacteroides clarus = test system: Bacteroides clarus
In short: as §1

Bacteroides dorei = test system: Bacteroides dorei
In short: as §1

Bacteroides stercoris = test system: Bacteroides stercoris
In short: as §1

[1] = test system: Bacteroides thetaiotaomicron
In short: as §1

Bacteroides uniformis = test system: Bacteroides uniformis
In short: as §1

[2] = test system: Bifidobacterium longum subsp. longum
In short: as §1

Clostridium difficile = test system: Clostridium difficile
In short: as §1

Collinsella aerofaciens = test system: Collinsella aerofaciens
In short: as §1

Coprococcus comes = test system: Coprococcus comes
In short: as §1

Escherichia coli ED1a = test system: Escherichia coli ED1a
In short: as §1

Escherichia coli IAI1 = test system: Escherichia coli IAI1
In short: as §1

Eubacterium rectale = test system: Eubacterium rectale
In short: as §1

[3] = test system: Fusobacterium nucleatum subsp. animalis
In short: as §1

Lactobacillus gasseri = test system: Lactobacillus gasseri
In short: as §1

Lactobacillus paracasei = test system: Lactobacillus paracasei
In short: as §1

Odoribacter splanchnicus = test system: Odoribacter splanchnicus
In short: as §1

[4] = test system: Parabacteroides distasonis
In short: as §1

Parabacteroides merdae = test system: Parabacteroides merdae
In short: as §1

SMILES	growth AUC (Akkermansia muciniphila)	growth AUC (Bacteroides caccae)	growth AUC (Bacteroides clarus)	growth AUC (Bacteroides dorei)	growth AUC (Bacteroides stercoris)	growth AUC [1]	growth AUC (Bacteroides uniformis)	growth AUC [2]	growth AUC (Clostridium difficile)	growth AUC (Collinsella aerofaciens)	growth AUC (Coprococcus comes)	growth AUC (Escherichia coli ED1a)	growth AUC (Escherichia coli IAI1)	growth AUC (Eubacterium rectale)	growth AUC [3]	growth AUC (Lactobacillus gasseri)	growth AUC (Lactobacillus paracasei)	growth AUC (Odoribacter splanchnicus)	growth AUC [4]	growth AUC (Parabacteroides merdae)
CCOP(=S)(OCC)Oc1cnccn1	0.892	0.985	0.963	1.01	0.979	0.985	0.982	1.04	0.974	0.993	0.984	0.988	0.963	0.813	1.01	0.993	1.01	1.04	1	1.01
COCc1cnc(C2=NC(C)(C(C)C)C(=O)N2)c(C(=O)O)c1 (stereo not given)	1.12	0.971	1.03	0.918	1	0.999	1.01	1.22	0.973	0.998	0.971	1	0.982	1.09	1.05	0.91	0.934	1.05	1.03	0.987
CC(C)=CC1C(C(=O)OC(C#N)c2cccc(Oc3ccccc3)c2)C1(C)C (mixture of isomers)	0.826	0.964	0.994	0.989	1.11	1.01	1.06	0.914	1	0.935	0.983	1	0.967	0.965	0.921	0.921	1.23	1.01	1	1
CNC(=O)/C(=N\OC)c1ccccc1Oc1ccccc1	0.873	0.981	0.959	0.97	0.953	1.02	0.998	0.987	1.01	1.03	1.01	1.01	1	0.963	0.974	1.05	0.986	0.961	1.02	0.99
CC(C)NC(=O)N1CC(=O)N(c2cc(Cl)cc(Cl)c2)C1=O	0.919	0.969	0.989	1.01	1.1	1.01	0.967	1.01	1.04	1.05	1.01	1.03	0.983	0.995	0.948	1.09	0.991	1	0.979	1
CCOP(=S)(OCC)SCCS(=O)(=O)CC	1.05	1.02	1	0.977	1.03	0.99	0.986	1.01	1	0.995	1.02	1.05	0.994	1.02	1	0.903	1.01	1.06	1.04	0.991
O=C(NC(=O)c1c(F)cccc1F)Nc1ccc(CO/N=C(\c2ccc(Cl)cc2)C2CC2)cc1	1.02	0.994	0.955	1.01	0.981	0.996	0.983	0.959	0.983	0.963	0.988	1	0.986	0.952	0.997	0.963	0.962	1.01	1.04	0.975
O=NN(CCO)CCO	1.01	1.01	1.02	0.979	1.18	1.01	1.02	0.837	1.01	0.994	1.01	0.994	1	0.977	1.01	0.976	1.01	1.13	0.861	1.04
CC1(C(=O)Nc2ccc(O)c(Cl)c2Cl)CCCCC1	0.827	0.986	0.954	0.995	0.952	0.94	0.962	0.978	0.98	0.995	0.965	1.01	0.991	0.973	0.915	1.03	0.949	0.907	1.05	0.993
C[C@@H](Oc1ccc(Oc2ccc(C(F)(F)F)cn2)cc1)C(=O)O	1.08	1.04	1.02	1.02	1.05	1.02	0.995	0.985	1.02	0.957	1.03	1	1	1.06	1.06	0.867	1.02	1.03	1.01	1.07
COP(=O)(OC)O/C(=C/Br)c1ccc(Cl)cc1Cl	1.06	1	0.978	0.979	1.02	0.96	0.961	1.03	0.983	1	1.01	0.981	1	1	1.07	0.885	1.01	1.03	0.883	0.963
CCCCOC(=O)[C@@H](C)Oc1ccc(Oc2ccc(C#N)cc2F)cc1	1.1	0.973	1	0.969	0.973	0.954	0.975	0.984	0.981	0.984	1.01	1	0.966	1.11	1.01	0.87	0.939	1	0.704 (active)	0.971
Nc1cccc(Cl)c1Cl	0.928	1.04	1	0.999	1.18	0.999	1.02	0.921	0.999	1.06	1.01	1.04	1.03	0.947	1.1	1.05	0.962	0.991	1.02	0.998
COC(=O)c1sccc1S(=O)(=O)NC(=O)Nc1nc(C)nc(OC)n1	1.13	0.932	0.994	0.875	0.961	0.924	1.03	1.09	0.944	0.898	0.962	0.97	0.967	1.14	0.975	0.859	1.03	1.01	0.969	0.973
CCOP(=S)(OCC)Oc1cc(-c2ccccc2)on1	1.24	0.984	0.984	0.861	0.961	0.956	0.955	1.06	1.02	0.942	1.03	0.993	0.993	1.05	0.973	0.886	0.964	1.01	0.854	1
O=C(O)c1ccccc1C(=O)Nc1cccc2ccccc12	1.04	1.04	1.02	1.02	1.18	1.01	0.993	1.03	1.01	1.03	0.971	1.05	1	1.08	1.06	0.979	1.02	1.06	0.979	0.987
